According to the supplement of paper PMC9262897, “Low-cost anti-mycobacterial drug discovery using engineered E. coli” (Nature Communications, 2022):
Counter-ions that a name gives are not always drawn. ± gives the standard deviation of the averaged measurements.

How the values were obtained:
Assay in all cases: growth (OD600 after 10 h); higher = more growth (less inhibition)
[1] = system: E. coli TESEC Alr+ wild-type control; conditions: compound 0.1 mM; raw OD600 reference: median of DMSO wells 0.241, cell-free background 0.041
Method: (§1)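 TESEC Mtb Alr E. coli, or the Alr+ wild-type control, in 384-well plates with Prestwick library compounds at 0.1 mM and 1% DMSO, across arabinose induction levels of 1E3 to 1E7 nM. Growth is read as OD600 after 10 h at 37 °C in triplicate biological replicates.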

E. coli TESEC Mtb Alr [2] = conditions: compound 0.1 mM
Method: as §1

E. coli TESEC Mtb Asd = conditions: compound 0.1 mM
Method: (§2)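 TESEC E. coli strains in which the native enzyme is deleted and replaced by arabinose-inducible Mtb Asd, DapB, CysH or TrpD, each grown in its selective medium. Strains were screened against the Prestwick library at 0.1 mM and 1% DMSO in 384-well format at low and high arabinose induction. Growth is read as OD600 after 10 h in triplicate.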

E. coli TESEC Mtb DapB = conditions: compound 0.1 mM
Method: as §2

[3] = system: E. coli TESEC Alr+ wild-type control; conditions: compound 0.1 mM; raw OD600 reference: median of DMSO wells 0.49, cell-free background 0.052
Method: (§3)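 TESEC Mtb Alr E. coli (ΔaraC ΔtolC ΔentC Δalr ΔdadX, arabinose-inducible Mtb Alr) or the Alr+ wild-type control strain, grown in defined M9-fructose medium without D-alanine in 96-well plates with Prestwick library compounds at 0.1 mM and 1% DMSO. Low Alr induction is 0.1 µM arabinose and high induction is 10 mM arabinose.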

E. coli TESEC Mtb Alr [4] = conditions: compound 0.1 mM; remark: listed apart in the source
Method: as §3

[5] = arabinose 1000 nM, raw OD600 reference: median of DMSO wells 0.294, cell-free background 0.041
[6] = arabinose 10000 nM, raw OD600 reference: median of DMSO wells 0.264, cell-free background 0.041
[7] = arabinose 100000 nM, raw OD600 reference: median of DMSO wells 0.201, cell-free background 0.041
[8] = arabinose 1000000 nM, raw OD600 reference: median of DMSO wells 0.193, cell-free background 0.041
[9] = arabinose 10000000 nM, raw OD600 reference: median of DMSO wells 0.146, cell-free background 0.041
[10] = arabinose induction (level): High, raw OD600 reference: median of DMSO wells 0.331, cell-free background 0.041
[11] = arabinose induction (level): Low, raw OD600 reference: median of DMSO wells 0.417, cell-free background 0.041
[12] = arabinose induction (level): High, raw OD600 reference: median of DMSO wells […], cell-free background 0.041
[13] = arabinose induction (level): Low, raw OD600 reference: median of DMSO wells 0.227, cell-free background 0.041
[14] = arabinose 100 nM, raw OD600 reference: median of DMSO wells 0.413, cell-free background 0.052
[15] = arabinose 10000000 nM, raw OD600 reference: median of DMSO wells […], cell-free background 0.052

| Compound | growth [1] | growth (E. coli TESEC Mtb Alr [2]; [5]) | growth (E. coli TESEC Mtb Alr [2]; [6]) | growth (E. coli TESEC Mtb Alr [2]; [7]) | growth (E. coli TESEC Mtb Alr [2]; [8]) | growth (E. coli TESEC Mtb Alr [2]; [9]) | growth (E. coli TESEC Mtb Asd; [10]) | growth (E. coli TESEC Mtb Asd; [11]) | growth (E. coli TESEC Mtb DapB; [12]) | growth (E. coli TESEC Mtb DapB; [13]) | growth [3] | growth (E. coli TESEC Mtb Alr [4]; [14]) | growth (E. coli TESEC Mtb Alr [4]; [15]) |
| --- | --- | --- | --- | --- | --- | --- | --- | --- | --- | --- | --- | --- | --- |
| C=C(NC(=O)C(=C)NC(=O)c1csc(C2=N[C@@H]3c4csc(n4)[C@H]4NC(=O)c5csc(n5)[C@H]([C@](C)(O)[C@@H](C)O)NC(=O)[C@H]5CSC(=N5)/C(=C/C)NC(=O)[C@H]([C@@H](C)O)NC(=O)c5csc(n5)[C@]3(CC2)NC(=O)[C@H](C)NC(=O)C(=C)NC(=O)[C@H](C)NC(=O)[C@H]([C@@H](C)CC)N[C@@H]2C=Cc3c([C@H](C)O)cc(nc3[C@H]2O)C(=O)O[C@@H]4C)n1)C(N)=O [Thiostrepton] | 0.297 ± 0.021 | 0.327 ± 0.004 | 0.298 ± 0.013 | 0.397 ± 0.0046 | 0.185 ± 0.0083 | 0.229 ± 0.02 | 0.295 ± 0.053 | 0.299 ± 0.091 | 0.164 ± 0.047 | 0.194 ± 0.058 | 0.603 ± 0.094 | 0.415 ± 0.019 | 0.316 ± 0.032 |
| O=C(O)CCC(=O)c1ccc(-c2ccccc2)cc1 [Fenbufen] | 0.201 ± 0.0054 | 0.232 ± 0.013 | 0.229 ± 0.0062 | 0.137 ± 0.0052 | 0.128 ± 0.0089 | 0.127 ± 0.0092 | 0.25 ± 0.049 | 0.286 ± 0.047 | 0.165 ± 0.0041 | 0.203 ± 0.047 | 0.441 ± 0.051 | 0.399 ± 0.013 | 0.235 ± 0.007 |
| NCCc1c[nH]cn1 [Histamine dihydrochloride] | 0.24 ± 0.012 | 0.2947 ± 0.0029 | 0.258 ± 0.0056 | 0.192 ± 0.019 | 0.192 ± 0.011 | 0.139 ± 0.003 | 0.303 ± 0.062 | 0.403 ± 0.011 | 0.193 ± 0.015 | 0.23 ± 0.0077 | 0.501 ± 0.067 | 0.42 ± 0.011 | 0.312 ± 0.0092 |
| Clc1ccc(C(c2ccccc2Cl)C(Cl)Cl)cc1 (stereo not drawn) [Mitotane] | 0.224 ± 0.0027 | 0.215 ± 0.017 | 0.224 ± 0.01 | 0.183 ± 0.012 | 0.0935 ± 0.018 | 0.133 ± 0.013 | 0.213 ± 0.018 | 0.204 ± 0.018 | 0.208 ± 0.0072 | 0.224 ± 0.033 | 0.403 ± 0.0086 | 0.38 ± 0.011 | 0.0729 ± 0.0022 |
| CCOC(=O)C1=C(C)NC(C)=C(C(=O)OCC)C1c1ccccc1/C=C/C(=O)OC(C)(C)C [Lacidipine] | 0.2596 ± 0.0023 | 0.308 ± 0.013 | 0.247 ± 0.0068 | 0.201 ± 0.017 | 0.119 ± 0.0029 | 0.156 ± 0.0078 | 0.299 ± 0.12 | 0.346 ± 0.043 | 0.157 ± 0.0032 | 0.182 ± 0.0034 | 0.521 ± 0.056 | 0.429 ± 0.017 | 0.322 ± 0.023 |
| CCC(NC(C)C)C(O)c1ccc(O)c(O)c1 (stereo not drawn) [Isoetharine mesylate salt] | 0.196 ± 0.0071 | 0.303 ± 0.012 | 0.277 ± 0.005 | 0.188 ± 0.018 | 0.18 ± 0.0035 | 0.155 ± 0.0024 | 0.309 ± 0.11 | 0.37 ± 0.062 | 0.187 ± 0.0097 | 0.226 ± 0.031 | 0.64 ± 0.039 | 0.401 ± 0.032 | 0.344 ± 0.019 |
| C[C@]12CC[C@H]3[C@@H](CCC4=CC(=O)CC[C@@]43C)[C@@H]1CC[C@@H]2C(=O)CO [Deoxycorticosterone] | 0.119 ± 0.0025 | 0.163 ± 0.022 | 0.152 ± 0.0059 | 0.122 ± 0.0033 | 0.107 ± 0.002 | 0.127 ± 0.006 | 0.363 ± 0.012 | 0.245 ± 0.01 | 0.136 ± 0.008 | 0.165 ± 0.0069 | 0.333 ± 0.018 | 0.362 ± 0.022 | 0.157 ± 0.0071 |
| CN(Cc1cc(Br)cc(Br)c1N)C1CCCCC1 [Bromhexine hydrochloride] | 0.0422 ± 0.0023 | 0.0459 ± 0.0083 | 0.04107 ± 0.00031 | 0.0454 ± 0.0014 | 0.0423 ± 0.00059 | 0.0454 ± 0.00098 | 0.194 ± 0.028 | 0.0472 ± 0.0019 | 0.04827 ± 0.00047 | 0.0644 ± 0.0038 | 0.0641 ± 0.0033 | 0.0619 ± 0.0019 | 0.0553 ± 0.0034 |
| COc1ccc2c(c1)N(C[C@H](C)CN(C)C)c1ccccc1S2 [Methotrimeprazine maleat salt] | 0.187 ± 0.0042 | 0.25 ± 0.015 | 0.274 ± 0.015 | 0.2 ± 0.0049 | 0.139 ± 0.0095 | 0.179 ± 0.002 | 0.131 ± 0.0046 | 0.2312 ± 0.0023 | 0.1934 ± 0.0013 | 0.211 ± 0.012 | 0.477 ± 0.023 | 0.402 ± 0.0072 | 0.282 ± 0.02 |
| CN1CCC[C@@H]1CCO[C@](C)(c1ccccc1)c1ccc(Cl)cc1 [Clemastine fumarate] | 0.0447 ± 0.00026 | 0.0419 ± 0.00017 | 0.0403 ± 0.0001 | 0.04353 ± 0.00025 | 0.04023 ± 0.00015 | 0.0439 ± 0.0004 | 0.0482 ± 0.0021 | 0.0504 ± 0.0026 | 0.0513 ± 0.00046 | 0.102 ± 0.085 | 0.218 ± 0.29 | 0.421 ± 0.0052 | 0.0923 ± 0.02 |
| CC1CCc2c(N3CCC(O)CC3)c(F)cc3c(=O)c(C(=O)O)cn1c23 (stereo not drawn) [Nadifloxacin] | 0.04253 ± 5.8e-05 | 0.04043 ± 0.00023 | 0.0418 ± 0.0029 | 0.0437 ± 0.005 | 0.03983 ± 0.00031 | 0.04117 ± 0.00023 | 0.0522 ± 0.007 | 0.0485 ± 0.0008 | 0.0495 ± 0.00066 | 0.0498 ± 0.0021 | 0.0538 ± 0.0013 | 0.0535 ± 0.00072 | 0.05197 ± 5.8e-05 |
| NC[C@H]1CC[C@H](C(=O)O)CC1 [Tranexamic acid] | 0.254 ± 0.0017 | 0.293 ± 0.0074 | 0.282 ± 0.0046 | 0.215 ± 0.031 | 0.186 ± 0.002 | 0.141 ± 0.0029 | 0.381 ± 0.056 | 0.446 ± 0.026 | 0.188 ± 0.011 | 0.214 ± 0.018 | 0.456 ± 0.04 | 0.411 ± 0.0076 | 0.349 ± 0.0049 |
| NS(=O)(=O)c1cc2c(cc1Cl)NC(CC1CCCC1)NS2(=O)=O (stereo not drawn) [Cyclopenthiazide] | 0.236 ± 0.0074 | 0.278 ± 0.0078 | 0.2543 ± 0.0017 | 0.273 ± 0.013 | 0.191 ± 0.0034 | 0.143 ± 0.0052 | 0.377 ± 0.063 | 0.314 ± 0.053 | 0.212 ± 0.0077 | 0.214 ± 0.0079 | 0.513 ± 0.035 | 0.375 ± 0.011 | 0.356 ± 0.0061 |
| C[C@@H]1NC(=O)NC1=O [Methylhydantoin-5-(L)] | 0.236 ± 0.0048 | 0.292 ± 0.012 | 0.274 ± 0.005 | 0.182 ± 0.017 | 0.186 ± 0.0047 | 0.1457 ± 0.0013 | 0.427 ± 0.024 | 0.44 ± 0.036 | 0.192 ± 0.013 | 0.245 ± 0.022 | 0.49 ± 0.056 | 0.411 ± 0.016 | 0.352 ± 0.014 |
| CCN(CC)CC(=O)Nc1c(C)cccc1C [Lidocaine hydrochloride] | 0.238 ± 0.0076 | 0.256 ± 0.062 | 0.273 ± 0.017 | 0.194 ± 0.01 | 0.183 ± 0.0033 | 0.146 ± 0.0067 | 0.267 ± 0.048 | 0.403 ± 0.057 | 0.204 ± 0.0083 | 0.235 ± 0.048 | 0.586 ± 0.028 | 0.41 ± 0.0091 | 0.345 ± 0.019 |
| CNCCc1ccccn1 [Betahistine mesylate] | 0.251 ± 0.0026 | 0.302 ± 0.006 | 0.269 ± 0.0066 | 0.243 ± 0.047 | 0.182 ± 0.0047 | 0.164 ± 0.005 | 0.299 ± 0.087 | 0.4 ± 0.042 | 0.217 ± 0.025 | 0.25 ± 0.017 | 0.557 ± 0.1 | 0.408 ± 0.014 | 0.319 ± 0.025 |
